Bioassay records deposited in PubChem BioAssay by National Center for Advancing Translational Sciences (NCATS).
Rows were chosen to be rich in hits. Some 3.3% of all compounds tested hit in one or more screens of this group.
Sm TGR block – blocks Schistosoma mansoni thioredoxin glutathione reductase | purified TGR, DTNB reduction, TNB absorbance 405 nm | Potency, µM (titrated, usually from 114 µM), usual class: inhibitors | actives 3% (n = 360,000); also: nearly all actives have a fitted effect of over 60% in size
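First, TGR (20 nM dispensed) and NADPH were mixed with compound. Second, a 15 min room-temperature incubation followed. Third, further NADPH and then DTNB were added to start the reaction. Finally, TNB absorbance was monitored kinetically.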
AmpC no deterg – AmpC beta-lactamase inhibition without detergent; Potency, µM (highest dose often 57.1 µM), hits mostly inhibitors; P00811; AmpC nitrocefin hydrolysis, absorbance 480 nm, 0.0001% Triton; actives 0.52% (n = 330,000); also: nearly all actives have a fitted effect of over 20% in size
Target sequence (P00811 whole entry, looked up): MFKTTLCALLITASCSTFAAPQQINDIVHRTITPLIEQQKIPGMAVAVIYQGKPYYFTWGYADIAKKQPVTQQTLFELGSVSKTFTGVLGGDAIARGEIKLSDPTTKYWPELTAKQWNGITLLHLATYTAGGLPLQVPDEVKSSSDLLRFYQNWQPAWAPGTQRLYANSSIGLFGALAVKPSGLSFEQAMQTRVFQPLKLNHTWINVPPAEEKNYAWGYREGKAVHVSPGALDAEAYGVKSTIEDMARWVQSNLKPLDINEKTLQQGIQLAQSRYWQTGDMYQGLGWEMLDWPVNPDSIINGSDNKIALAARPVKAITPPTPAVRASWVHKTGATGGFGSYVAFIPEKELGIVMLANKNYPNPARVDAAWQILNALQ
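AmpC (5.3 nM in the dispensed reagent) in 20 mM phosphate pH 7.0 with 0.01% (detergent screen) or 0.0001% Triton X-100 was preincubated with compounds for 15 min at room temperature. Nitrocefin was then added from an 800 uM solution, and hydrolysis was followed at 480 nm.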
AmpC inh detg – blocks E. coli AmpC beta-lactamase in detergent assay; P00811; AID 485294; actives 0.041% (n = 370,000); AmpC hydrolysis of nitrocefin, absorbance 480 nm, 0.01% Triton; Potency, µM (series often up to 114 µM), actives largely listed as inhibitors; also: nearly all actives have a fitted effect of over 25% in size
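20 mM phosphate pH 7.0 + 0.01% (detergent screen) or 0.0001% Triton X-100; 5.3 nM AmpC reagent; cpd preinc 15 min RT; nitrocefin (800 uM stock) to start; A480 q20 s × 4 min; Activity was normalised to no-enzyme and no-compound control wells.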
Of the large screens only hits and unclear results are named; the others gave an inactive call; ! = not confirmed by another sample. Calls follow the shape of the dose curve; as a rule, active = well fitted curve in the direction sought with a large enough effect; inconclusive = small, poorly fitted or top-dose-only effect, or another doubt; inactive = no such curve, though single readings can be large; an effect the other way counts as inactive or inconclusive.

COc1ccc(C)c2sc(N(Cc3cccnc3)C(=O)C3CCCCC3)nc12	none (no result: AmpC no deterg)
O=C(c1ccc2c3c(cccc13)CC2)C1CCCN(Cc2cccnc2)C1 (configuration not stated)	none
Cc1ccc(SCc2[nH]nc3c2C(c2ccc(C)o2)C(C#N)=C(N)O3)cc1 (configuration not stated)	Sm TGR block 25µM
COc1ccc(OC)c(NC(=O)c2nnn(CC(=O)Nc3ccc(C(C)C)cc3)c2N)c1	none (no result: AmpC no deterg)
Cc1ccc(SCC(=O)c2c(C)nc3cc(C)ccn23)cc1	none
CCOC(=O)c1sc2nc(CC(=O)OC)nc(NCCN3CCOCC3)c2c1C	Sm TGR block 25.1µM, AmpC inh detg inconclusive
O=C(O)c1cccc(NS(=O)(=O)/C=C/c2ccccc2)c1	AmpC inh detg inconclusive
N#Cc1nc(-c2ccc(OCc3ccccc3)cc2)oc1NCc1cccnc1	none
O=C1NCCN(Cc2ccoc2)C1CC(=O)N(Cc1ccccc1)CC1CCC1 (configuration not stated)	Sm TGR block 10µM
CC1CN(C(=O)c2ccc(COc3ccc4ccccc4c3)o2)CC(C)O1 (configuration not stated)	Sm TGR block 32µM
O=C1NCCN(Cc2ccc(-c3ccccc3)cc2)C1CC(=O)N1CCN(CCO)CC1 (configuration not stated)	none
COc1ccc(COC(=O)CCS(=O)(=O)c2ccc(C)cc2)cc1	AmpC inh detg inconclusive
Cc1cccc(CNC(=O)Cn2c(-c3cccs3)cc3ccccc32)c1	none (no result: AmpC no deterg)
CCn1c(SCC(=O)Nc2cccc(Cl)c2)nnc1-c1nonc1NC(C)=O	none (no result: AmpC no deterg)
O=C(CC1C(=O)NCCN1Cc1ccccc1F)NC1CCCCCC1 (configuration not stated)	Sm TGR block inconclusive
CN(CC1CCOCC1)C(=O)CC1C(=O)NCCN1Cc1cccc(F)c1 (configuration not stated)	Sm TGR block inconclusive, AmpC inh detg inconclusive
Cc1ccc(CNC(=O)c2c(-c3ccc(Br)cc3)noc2C)o1	none (no result: AmpC no deterg)
CCCOc1ccc(C(=O)Nc2ccc(Cl)c(-c3nc4ncccc4o3)c2)cc1	none (no result: AmpC no deterg)
O=C(NC1CCCCC1)C1COc2ccccc2O1 (configuration not stated)	Sm TGR block 28µM, AmpC inh detg inconclusive
COc1ccc(OC)c(S(=O)(=O)N2Cc3ccccc3CC2C(=O)Nc2ccc(C(C)=O)cc2)c1 (configuration not stated)	none (no result: AmpC no deterg)
CCc1c(C)c2ccc(O)c(CN3CCN(c4cc(Cl)ccc4C)CC3)c2oc1=O	none (no result: AmpC no deterg)
O=C(CN1C(=O)CCS(=O)(=O)c2ccccc21)Nc1ccc2c(c1)OCCO2	AmpC inh detg inconclusive
CCc1cccc(C)c1NC(=O)CN(C)S(=O)(=O)c1cccc2nsnc12	none (no result: AmpC no deterg)
CC(=O)Nc1sc(N/N=C/c2ccc(C)cc2)nc1-c1ccc(C)cc1	none
CCOC(=O)c1cc2c(=O)n3ccccc3nc2n(Cc2ccco2)c1=NC(=O)c1ccccc1OCC	Sm TGR block inconclusive
Cc1ccccc1NC(=O)CSc1nc2c(c(-c3ccco3)c1C#N)CCCC2	none
COc1ccc(C(NC(=O)/C=C\c2ccco2)c2ccc(OC)c(OC)c2)cc1 (configuration not stated)	Sm TGR block 13µM, AmpC inh detg inconclusive
O=C1NC(=S)NC(=O)C1=Cc1ccc(OCC(=O)N2CCCC2)cc1	Sm TGR block 10µM
COc1ccc(-c2nn(C)c3sc(C(=O)N4CCN(c5cccc(Cl)c5)CC4)cc23)cc1OC	none (no result: AmpC no deterg)
COc1ccc(C2=NCC(=O)N(CC(=O)NCc3ccco3)c3sc4c(c32)CCCC4)cc1OC	Sm TGR block 22µM
O=C(CC1C(=O)NCCN1Cc1ccc(Cl)c(F)c1)NC1CCCCC1 (configuration not stated)	none
N#Cc1cc2c(=O)n3ccccc3nc2n(-c2nnc(SCc3ccccc3Cl)s2)c1=O	none (no result: AmpC no deterg)
CCN(CC)C(=O)Cn1c(=O)n(-c2ccc(C)c(C)c2)c(=O)c2c(C)c(C(=O)N(CC)CC)sc21	Sm TGR block inconclusive (no result: AmpC no deterg)
CC(C)NC(=O)CSc1cn(CC(=O)N2CCCCCC2)c2ccccc12	none (no result: AmpC no deterg)
O=C(NC(=S)Nc1ccc(S(=O)(=O)N2CCCCC2)cc1)c1cccs1	Sm TGR block inconclusive
CC1=C(C(=O)O)N2C(=O)C(NC(=O)c3ccccc3Cl)C2SC1 (configuration not stated)	Sm TGR block inconclusive, AmpC inh detg 70.8µM
Nc1c(C(=O)Nc2ccc(Cl)c(C(F)(F)F)c2)sc2nc(-c3ccncc3)ccc12	none (no result: AmpC no deterg)
CCc1ccccc1NC(=O)C1CCCN(c2nnc(-n3c(C)ccc3C)s2)C1 (configuration not stated)	none (no result: AmpC no deterg)
CN(CCNC(=O)c1cc2c(=O)n(C)c3ccccc3c2n1C)Cc1ccccc1	Sm TGR block 28µM
Cc1ccc(C(=O)CCS(=O)(=O)c2ccc(Br)cc2)cc1	Sm TGR block 0.4µM
Nc1cc(N)c(OCC(F)(F)F)cc1OCC(F)(F)F	Sm TGR block 1.1µM
COc1ccc(-c2cc(OC(=O)c3ccc(F)cc3)c3c(C)oc(C)c3c(=O)c2)cc1	Sm TGR block 35µM
COC(=O)C(C)Oc1ccc2c(c1)O/C(=C\c1ccco1)C2=O (configuration not stated)	Sm TGR block 20µM
CC1CN(C(=O)/C=C/c2ccccc2[N+](=O)[O-])CC(C)O1 (configuration not stated)	none (no result: Sm TGR block)
COc1ccccc1C1C(C#N)=C(N)Oc2cc(C)n(Cc3ccccn3)c(=O)c21 (configuration not stated)	Sm TGR block 35µM
CCn1cc(C(=O)NC(C)C23CC4CC(CC(C4)C2)C3)cn1 (configuration not stated)	none
O=C(CC1SC(=Nc2ccccc2)N(CCCO)C1=O)Nc1ccc(Cl)cc1 (configuration not stated)	none
COc1ccc(-c2cc(OC(=O)c3ccccc3)c3c(C)oc(C)c3c(=O)c2)cc1OC	Sm TGR block inconclusive (no result: AmpC no deterg)
O=C1C(Cl)=C(NCc2cccnc2)C(=O)c2ccccc21	Sm TGR block 45µM
CCOc1ccc(NC(=O)Cn2c(=O)n(-c3ccccc3)c(=O)c3c4c(sc32)CCCC4)cc1	none (no result: AmpC no deterg)
Cn1ncc(Cl)c1C(=O)NCc1ccco1	Sm TGR block 18µM
Cc1ccc(CN2C(=O)c3ccccc3S(=O)(=O)c3ccc(C(=O)OCC4CCCO4)cc32)cc1 (configuration not stated)	none (no result: AmpC no deterg)
C#CCOCCOCCOCCNc1nc(N2CCN(C(=O)[C@H](CCC(=O)O)n3cc(C(N)Cc4ccc(O)cc4)nn3)CC2)nc(N2CCN(C(=O)[C@H](CCCCN)n3cc(C(N)[C@H](C)CC)nn3)CC2)n1 (some centres not stated)	Sm TGR block 32µM
CC1=C(C(=O)O)N2C(=O)C(NC(=O)c3nn(C)cc3Cl)C2SC1 (configuration not stated)	AmpC inh detg inconclusive
O=C(Nc1nc2c(F)cccc2s1)c1ccc(S(=O)(=O)N2CCOCC2)cc1	none (no result: AmpC no deterg)
CCCCNC(=S)Nc1ccc([N+](=O)[O-])cc1	Sm TGR block inconclusive
CN(C(=O)CC1C(=O)NCCN1Cc1ccc(F)c(F)c1)C1CCOCC1 (configuration not stated)	Sm TGR block 45µM
CCOc1cc(C(=O)N2CCn3c4c(c5cc(C)ccc53)CCCC42)cc(OCC)c1OCC (configuration not stated)	none (no result: AmpC no deterg)
O=C(Cn1ncc(Cl)c(Cl)c1=O)c1ccc2c(c1)OCCO2	none (no result: Sm TGR block, AmpC inh detg)
N#C/C(=C/c1cccc(O)c1)C(=O)NCc1ccc(Cl)cc1	AmpC no deterg 20µM
Cc1oc2c(c(=O)c1C)C(=O)CC(c1ccccc1)C2 (configuration not stated)	none
CCCCN(CC)CCCNC(=O)c1cn(CC(C)C)c(=O)c2c1c1ccccc1n2C	Sm TGR block 32µM!
Fc1ccc2nc3[nH]c4ccccc4c3nc2c1	none
